These results are taken from the supplement of paper PMC6607015.

Where a name gives a salt, the structure may show the parent alone.

Common to all, as to settings: compound concentration in added solution (µM; 5 µl added to 20 µl cells): 10; 18 h
The subject of assay [1] is A431. Put plainly: LBPA endosome anti-LBPA integrated intensity (sum per cell), Z-score; higher = more LBPA staining. An outline of the steps:
(§1)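 HeLa MZ or A431 cells (3,500/well in 20 µl) were seeded onto 5 µl of 10 µM compound solution in duplicate 384-well imaging plates, incubated 18 h, then fixed in 4% PFA. Cells were stained with 6C4 anti-LBPA antibody, filipin, propidium iodide and CellTracker green, and four 20× images were taken per well. MetaXpress segmentation gave per-cell integrated LBPA or filipin intensity, either whole-cell or within LBPA endosomes. Values are Z-scores normalised in AcuityXpress.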

Assay [2] deals with HeLa MZ. The assay is described as above. In a few lines:
as §1

Assay [3] deals with A431. Put plainly: whole-cell filipin (free cholesterol) integrated intensity, Z-score; higher = more cholesterol staining. In a few lines:
as §1

The subject of assay [4] is HeLa MZ. The assay is described as above. In a few lines: as §1
Assay [5] relates to A431. Put plainly: filipin (cholesterol) integrated intensity within LBPA endosomes, Z-score; higher = more cholesterol in LBPA endosomes. An outline of the steps: as §1
Assay [6] deals with HeLa MZ. The assay is described as above. In a few lines:
as §1

`CCN(C(C)=O)c1cccc(-c2ccnc3c(C#N)cnn23)c1` [Zaleplon]: the “LBPA endosome anti-LBPA integrated intensity (z-score)” value with A431 [1] is -0.486; with HeLa MZ [2], -0.0487. For the same molecule, the “whole-cell filipin (z-score)” value in the assay with A431 [3] is -0.573; in the assay with HeLa MZ [4] it was -0.909. In addition, the “filipin (z-score)” value with A431 [5] was -0.493; with HeLa MZ [6] it was -0.507.

As for `CCN[C@@H](C)Cc1cccc(C(F)(F)F)c1` [Dexfenfluramine hydrochloride], the results for the “LBPA endosome anti-LBPA integrated intensity (z-score)” value with A431 [1] and in the assay on HeLa MZ [2] were -0.18 and -0.965, respectively. Besides, the “whole-cell filipin (z-score)” value in the assay with A431 [3] is -0.95; with HeLa MZ [4] it was -0.721. Further, the “filipin (z-score)” value with A431 [5] was -0.444; with HeLa MZ [6], -0.703.

Consider `COc1ccc(Cc2nccc3cc(OC)c(OC)cc23)cc1OC` [Papaverine hydrochloride], for which the “LBPA endosome anti-LBPA integrated intensity (z-score)” value in the assay on A431 [1] was -0.662; in the assay on HeLa MZ [2], 0.0558. Also, the results for the “whole-cell filipin (z-score)” value in the assay with A431 [3] and in the assay with HeLa MZ [4] were -0.685 and -0.814, respectively. Moreover, the “filipin (z-score)” value was -0.607 in the assay on A431 [5] and -0.356 in the assay on HeLa MZ [6].

`CCC(=O)O[C@@](Cc1ccccc1)(c1ccccc1)[C@@H](C)CN(C)C` [Levopropoxyphene napsylate]: the “LBPA endosome anti-LBPA integrated intensity (z-score)” value in the assay with A431 [1] was -0.308; with HeLa MZ [2], -0.465. In addition, the “whole-cell filipin (z-score)” value came to 0.489 with A431 [3] and 0.709 in the assay with HeLa MZ [4]. Besides, the figures for the “filipin (z-score)” value with A431 [5] and in the assay with HeLa MZ [6] were 0.194 and -0.129, respectively.

In the case of `O=C(CCCN1CCC2(CC1)C(=O)NCN2c1ccccc1)c1ccc(F)cc1` [Spiperone], the entries for the “LBPA endosome anti-LBPA integrated intensity (z-score)” value in the assay on A431 [1] and with HeLa MZ [2] were 1.39 and 1.71, respectively. The “whole-cell filipin (z-score)” value in the assay with A431 [3] worked out at 1.66; in the assay on HeLa MZ [4], 1.7. Moreover, the “filipin (z-score)” value stood at 1.87 in the assay on A431 [5] and 2.13 in the assay on HeLa MZ [6].

As for `COc1ccc2c(c1)[C@]13CCCC[C@@H]1[C@H](C2)N(C)CC3` [Dextromethorphan hydrobromide monohydrate], the results for the “LBPA endosome anti-LBPA integrated intensity (z-score)” value in the assay with A431 [1] and with HeLa MZ [2] were -0.375 and 0.494, respectively. For the same molecule, the figures for the “whole-cell filipin (z-score)” value with A431 [3] and with HeLa MZ [4] were -0.0383 and 0.286, respectively. In addition, the “filipin (z-score)” value with A431 [5] was -0.149; with HeLa MZ [6], 0.237.

For the molecule `C[C@@H]1CN([C@H]2CC[C@](C#N)(c3ccc(F)cc3)CC2)CC[C@]1(C(=O)O)c1ccccc1` [Levocabastine hydrochloride], the entries for the “LBPA endosome anti-LBPA integrated intensity (z-score)” value in the assay with A431 [1] and with HeLa MZ [2] were -0.412 and -0.243, respectively. For the same molecule, the “whole-cell filipin (z-score)” value in the assay on A431 [3] was -0.194; in the assay with HeLa MZ [4], -0.189. Besides, the results for the “filipin (z-score)” value in the assay with A431 [5] and in the assay with HeLa MZ [6] were -0.388 and -0.461, respectively.

As for `C[N+]1([O-])[C@@H]2C[C@@H](OC(=O)[C@H](CO)c3ccccc3)C[C@H]1[C@@H]1O[C@@H]12` (stereo partly drawn) [Scopolamin-N-oxide hydrobromide], the figures for the “LBPA endosome anti-LBPA integrated intensity (z-score)” value with A431 [1] and in the assay on HeLa MZ [2] were -0.692 and -1.8, respectively. For the same molecule, the figures for the “whole-cell filipin (z-score)” value with A431 [3] and with HeLa MZ [4] were -1.01 and -0.711, respectively. In addition, the “filipin (z-score)” value in the assay on A431 [5] is -0.67; with HeLa MZ [6], -0.618.

On to `Clc1ccc(C(OCCN2CCCCC2)c2ccccc2)cc1` (stereo not drawn) [Cloperastine hydrochloride], for which the “LBPA endosome anti-LBPA integrated intensity (z-score)” value in the assay on A431 [1] came to 3.12; in the assay with HeLa MZ [2] it was 1.44. The “whole-cell filipin (z-score)” value in the assay on A431 [3] is 1.35; in the assay on HeLa MZ [4] it was -0.495. Also, the entries for the “filipin (z-score)” value in the assay on A431 [5] and with HeLa MZ [6] were 2.83 and 0.777, respectively.

Take `CNC(C)(C)Cc1ccccc1` [Mephentermine hemisulfate]: the “LBPA endosome anti-LBPA integrated intensity (z-score)” value in the assay with A431 [1] was -0.473; in the assay with HeLa MZ [2], -0.965. Moreover, the “whole-cell filipin (z-score)” value was -0.48 in the assay with A431 [3] and -0.125 in the assay on HeLa MZ [4]. Moreover, the “filipin (z-score)” value in the assay on A431 [5] is -0.471; in the assay on HeLa MZ [6], -0.403.

As for `CC[C@@H](CO)NC(=O)[C@@H]1C=C2c3cccc4[nH]cc(c34)C[C@H]2N(C)C1` [Methylergometrine maleate], the entries for the “LBPA endosome anti-LBPA integrated intensity (z-score)” value in the assay with A431 [1] and in the assay on HeLa MZ [2] were -0.539 and -1.25, respectively. Further, the “whole-cell filipin (z-score)” value with A431 [3] was -0.649; with HeLa MZ [4], -0.308. In addition, the entries for the “filipin (z-score)” value in the assay with A431 [5] and with HeLa MZ [6] were -0.495 and -0.637, respectively.

As to `C[N+]1(C)CCOC(O)(c2ccc(-c3ccc(C4(O)C[N+](C)(C)CCO4)cc3)cc2)C1` (stereo not drawn) [Hemicholinium bromide], the entries for the “LBPA endosome anti-LBPA integrated intensity (z-score)” value with A431 [1] and in the assay with HeLa MZ [2] were -0.629 and -1.27, respectively. In addition, the figures for the “whole-cell filipin (z-score)” value with A431 [3] and with HeLa MZ [4] were -0.551 and -0.638, respectively. In addition, the “filipin (z-score)” value in the assay with A431 [5] was -0.55; in the assay with HeLa MZ [6] it was -0.667.

As for `C[C@]12C[C@H]3S[C@H]3C[C@@H]1CC[C@@H]1[C@@H]2CC[C@]2(C)[C@@H](O)CC[C@@H]12` [Epitiostanol], the “LBPA endosome anti-LBPA integrated intensity (z-score)” value is -0.387 with A431 [1] and 0.565 in the assay with HeLa MZ [2]. For the same molecule, the “whole-cell filipin (z-score)” value in the assay on A431 [3] worked out at 0.372; in the assay on HeLa MZ [4], 0.761. The “filipin (z-score)” value with A431 [5] was -0.364; with HeLa MZ [6], -0.401.
